KDM4E inh – blocks human JMJD2E demethylase activity. B2RXH2. JMJD2E catalytic domain, FDH-coupled NADH fluorescence (FDH is formaldehyde dehydrogenase). Potency, µM (highest dose often 57.1 µM), for inactives: top-dose activity change, negative = inhibition, actives largely listed as inhibitors. actives 1.6% (n = 230,000); active = well fitted inhibition curve with a large enough effect, not every such curve was filed as active; inconclusive = small, poorly fitted or top-dose-only effect, or another doubt; inactive = no such curve, though single readings can be large or run the other way;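 also: potency is read from the fitted curve at half-maximal effect; 0% = wells with enzyme and -100% = buffer wells without enzyme; nearly all actives have a fitted effect of over 50% in size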
HPGD inh – HPGD (human) dehydrogenase inhibition. actives 4.3% (n = 150,000). Potency, µM, inactives show at the highest dose activity change, negative = inhibition, most hits filed as inhibitors. P15428. AID 894. purified HPGD, NADH fluorescence kinetic, PGE2 substrate; active = well fitted inhibition curve with a large enough effect, not every such curve was filed as active; inconclusive = small, poorly fitted or top-dose-only effect, or another doubt; inactive = no such curve, though single readings can be large or run the other way; also: potency is read from the fitted curve at half-maximal effect; % is scaled to controls: 0 for no effect and ±100 for the full control effect
Target sequence (P15428 whole entry, looked up): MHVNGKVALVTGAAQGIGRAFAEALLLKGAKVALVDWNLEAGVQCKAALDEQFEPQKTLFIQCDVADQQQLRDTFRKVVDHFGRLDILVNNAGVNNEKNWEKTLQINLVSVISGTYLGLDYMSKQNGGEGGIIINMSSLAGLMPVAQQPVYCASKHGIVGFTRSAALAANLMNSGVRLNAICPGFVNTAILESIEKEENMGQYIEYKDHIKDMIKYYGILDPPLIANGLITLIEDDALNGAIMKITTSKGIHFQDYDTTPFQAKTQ
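20 nM HPGD preincubated 15 min at room temperature with compound in 50 mM Tris-HCl pH 8, 0.01% Tween 20. Started with 1 mM NAD+ and 30 uM prostaglandin E2; NADH fluorescence (360/450 nm) read 5 times over 30-s intervals, last minus first.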
HTT aggregate – reduces HttQ103-GFP aggregates in PC12 cells; PC12 HttQ103-GFP aggregates, Acumen cytometry, 40 h; Potency, µM (highest dose often 46.1 µM), for the others: top-dose activity change, negative = inhibition, hits mostly inhibitors; actives 1.1% (n = 220,000); also: potency is read from the fitted curve at half-maximal effect; % is scaled to controls: 0 for no effect and ±100 for the full control effect; nearly all actives have a fitted effect of over 60% in size
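Huntingtin Q103 exon 1–GFP aggregates in induced PC12 cells (100 nM tebufenozide) were quantified by cytometry from lysates, with compounds dosed in titration.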
ALDH1A1 block – blocks purified human ALDH1A1 activity. Potency, µM (series often up to 75.3 µM), for inactives: at the top dose activity, negative = inhibition, most hits filed as inhibitors. P00352. Purified ALDH1A1, NADH fluorescence, propionaldehyde substrate. actives 7.3% (n = 220,000). AID 1030; active = well fitted inhibition curve with a large enough effect, not every such curve was filed as active; inconclusive = small, poorly fitted or top-dose-only effect, or another doubt; inactive = no such curve, though single readings can be large or run the other way;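 also: potency is read from the fitted curve at half-maximal effect; plate controls were no enzyme wells and a reference inhibitor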
Target sequence (P00352 whole entry, looked up): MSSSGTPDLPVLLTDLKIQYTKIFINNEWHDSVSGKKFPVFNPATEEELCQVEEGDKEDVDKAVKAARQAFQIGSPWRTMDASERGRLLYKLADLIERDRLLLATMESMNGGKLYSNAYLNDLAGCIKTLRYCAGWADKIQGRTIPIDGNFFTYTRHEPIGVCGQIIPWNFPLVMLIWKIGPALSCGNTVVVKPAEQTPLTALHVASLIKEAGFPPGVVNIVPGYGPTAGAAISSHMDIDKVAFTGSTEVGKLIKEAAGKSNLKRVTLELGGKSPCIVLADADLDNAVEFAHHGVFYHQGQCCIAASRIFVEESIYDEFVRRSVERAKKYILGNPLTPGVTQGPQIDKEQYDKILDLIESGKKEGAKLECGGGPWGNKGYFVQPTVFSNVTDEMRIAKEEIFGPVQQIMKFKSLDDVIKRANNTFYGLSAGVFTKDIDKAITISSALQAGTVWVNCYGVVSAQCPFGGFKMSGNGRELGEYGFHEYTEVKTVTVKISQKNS
CBFb-RUNX1 inh – CBF-beta/RUNX1 interaction disruption; Q01196+Q13951; AlphaScreen CBFb-His/RUNX1-biotin binding, biochemical; Potency, µM (top dose mostly 59.8 µM), for inactives: at the highest dose activity, negative = inhibition, hits mostly inhibitors; 230,000 tested, under 10 active; AID 1477; also: % of control where 0% means no effect
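Bead-based AlphaScreen assay; binding partners His-tagged CBF-beta and biotinylated RUNX1 at 30 nM each. Compound exposure 15 min after a 20-min protein preincubation; bead step 90 min; all steps at room temperature.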
HTT cytoprotect – Huntington cell model cytoprotection by ATP luminescence; actives 0.14% (n = 230,000); Potency, µM (top dose mostly 56.4 µM), inactives show cytoprotection (ATP increase), actives largely listed as activators; PC12 HTT-Q103 induced, cytoprotection, ATP luminescence, 40 h; also: potency is read from the fitted curve at half-maximal effect; % of control where 0% means no effect; nearly all actives have a fitted effect of over 45% in size
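Cells were plated at 1500 per well in phenol red-free DMEM with 5% equine and 5% calf serum. Tebufenozide (100 nM final) and compounds were added, then ATPlite reagent, and luminescence was read.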
* hit, by the source's call; ? = inconclusive; · = no result shown; ! = not confirmed by another sample; [ ] = another dose, or the depositor's remark. Shown are actives, neighbours in structure and some others; about 9.8% of the full set was active somewhere. Unless noted, calls follow the shape of the dose curve; as a rule, active = well fitted curve in the direction sought with a large enough effect; inconclusive = small, poorly fitted or top-dose-only effect, or another doubt; inactive = no such curve, though single readings can be large; an effect the other way counts as inactive or inconclusive.

SMILES | KDM4E inh | HPGD inh | HTT aggregate | ALDH1A1 block | CBFb-RUNX1 inh | HTT cytoprotect
O=C(/C=C/c1ccccc1)/C=C/c1ccccc1 | -4% | -22% | -19% | 32µM* | -1% | 34%[0.074 µM]
NC(=O)c1c(NC(=O)c2ccncc2)sc2c1CCCC2 | 3% | · | -19% | ? | -5% | -44%
COc1ccc2c(c1)Cc1sc(NC(=O)c3cccs3)nc1-2 | 11µM* | -24% | -3% | 2.5µM* | -15% | -54%[0.074 µM]
COc1ccc(C(=O)OCC(=O)c2c(N)n(C)c(=O)n(C)c2=O)cc1OC | -2% | · | 0% | 3% | -4% | -11%
Cc1sc2c(=O)n3c(nc2c1C(=O)NC1CCCCC1)CCCCC3 | -1% | -4% | 20% | ? | -1% | -19%
CC(=O)c1ccsc1B(O)O | -1% | -8% | · | 3% | 22% | -11%
COc1ccc(S(=O)(=O)NCCSC(C)(C)C)cc1Cl | 2% | -2% | -32% | ? | 5% | 9%
Cc1ccsc1/C=N/NC(=O)CNC(=O)c1cccc([N+](=O)[O-])c1C | 7% | · | 16% | 12% | 7% | -16%
O=C1CC(N2CCC(c3nc4ccccc4o3)CC2)C(=O)N1c1cc(Cl)cc(Cl)c1 (centres undefined) | 0% | -17% | 5%[9.22 µM] | 4µM* | -4% | -25%
COC(=O)C1=C(C)Nc2nnnn2C1c1ccco1 (centres undefined) | -1% | ? | -21% | 10µM* | 9% | -1%
Cc1[nH][nH]c(=O)c1C(c1ccc(-c2ccccc2C(=O)O)o1)c1c(C)[nH][nH]c1=O | 23% | · | 10% | 5µM* | -29% | -54%
O=C(Nc1ccc(F)cc1F)N1CCCN(c2ccc([N+](=O)[O-])cn2)CC1 | -2% | · | 11%[9.22 µM] | ? | -3% | 2%[10 µM]
O=C(NC(=S)Nc1ccccc1C(F)(F)F)c1ccccc1F | 4% | · | 17% | 4% | -10% | 5%
CNC1C(O)[C@@H]2OC(O[C@@H]3C(O)C(O)C(N)C[C@H]3N)C(N)C[C@H]2O[C@H]1O[C@@H]1OC(CO)C(N)C(O)C1O (some centres undefined) | -1% | -2% | · | 0% | 15% | -25%
COc1ccccc1NC(=O)CN1CCN(CC(=O)Nc2ccc(OCc3ccccc3)cc2)CC1 | 5% | -7% | ? | ? | 1% | -73%
O=C(CCc1ccccc1)NCCC1=CCCCC1 | 15% | 25µM* | 3% | 5% | 8% | -10%[0.074 µM]
COc1ccc2cc(CN(CC3CCCO3)C(=S)Nc3ccccc3)c(=O)[nH]c2c1 (centres undefined) | -28% | · | -33%[9.22 µM] | 7.1µM* | -10% | -22%[10 µM]
O=Cc1ccc(Oc2ccc(F)cc2)nc1 | -17% | · | 1% | 16µM* | 3% | -20%
CC1=CC2=C(OC1N(C)C)c1cccc3cccc(c13)C2=O (centres undefined) | 20µM* | -12% | 3% | 2.2µM* | -23% | 27%
O=c1[nH]c(=O)n([C@H]2C[C@H](O)[C@@H](CO)O2)cc1Br | 1% | 2% | 38% | 2% | 8%[21.7 µM] | 3.5µM*!
COCCN=c1scc(-c2ccco2)n1/N=C/c1ccc(O)c(O)c1O | 22µM* | · | ? | 8.9µM* | · | ?
Cc1ccc(-c2cccc(C3CC=CC4C3C(=O)N(Cc3ccccc3)C4c3ccc(C(F)(F)F)cc3)c2)cc1 (centres undefined) | ? | · | ? | · | 1% | -49%[10 µM]
Cn1c(=O)oc2cc(S(=O)(=O)N3CCC(C(=O)NCCc4ccccc4)CC3)ccc21 | -4% | · | -7%[9.22 µM] | · | 6% | -1%[10 µM]
O=C(COC(=O)C1(c2ccc(F)cc2)CCCC1)N1CCN(C(=O)c2ccco2)CC1 | -6% | -2% | 14% | 20µM* | -1% | -4%
Cc1cc(C(=O)N2CCCC(C(=O)c3cc(F)ccc3F)C2)c(C)o1 (centres undefined) | 5% | · | 11% | 14µM* | -1% | -23%
SMILES | KDM4E inh | HPGD inh | HTT aggregate | ALDH1A1 block | CBFb-RUNX1 inh | HTT cytoprotect
CCc1ccc(NC(=O)CSc2nc3cc(C(=O)OC)ccc3c(=O)n2CC2CCCO2)cc1 (centres undefined) | 2% | -22% | 6% | ? | 4% | -24%
C=CCSc1nnc2nc3c(nn12)c1cc(C)ccc1n3CC=C | -3% | -13% | -1%[9.22 µM] | ? | -17% | -1%
COc1ccc(C)cc1NC(=O)CN1CCN(S(=O)(=O)c2ccc(C(C)C)cc2)CC1 | ? | -13% | 3% | 5µM* | -5% | 5%[10 µM]
Cc1cc(Cl)ccc1C(=O)C1CCCN(C(=O)c2snnc2C)C1 (centres undefined) | ? | · | -5%[9.22 µM] | ? | ? | -2%[10 µM]
O=C(/C=C/c1ccc(Br)cc1)c1ccco1 | -2% | -15% | 1% | 15% | 0% | 11%[10 µM]
CC(=O)NC(=S)Nc1sc2c(c1C#N)CCCCC2 | 1% | · | 24% | 1.4µM* | -8% | -18%[10 µM]
CCCCn1c(SCC(=O)NCc2ccco2)nc2ccccc2c1=O | -6% | -11% | -6%[9.22 µM] | -6% | -3% | 3%
CC1(C)CC[C@]2(C(=O)O)CC[C@]3(C)C(=CCC4[C@@]5(C)CC[C@H](O)C(C)(C)C5[C@H](O)C[C@]43C)C2C1 (some centres undefined) | 5% | -3% | · | 0% | -14%[21.7 µM] | 27%[1.9 µM]
Oc1ccc2c(c1)C1CCCC1(N1CCOCC1)O2 (centres undefined) | 16µM* | ? | 11% | 18µM* | -28% | 0%[1.9 µM]
Cc1ccc(-n2nc(C)c3c2OC(N)=C(C#N)C3c2ccc(F)cc2)cc1 (centres undefined) | -5% | -4% | -21% | 4% | 3% | -8%
Cc1cc(C)c2nc(N3CCC(C(=O)N4CCN(C(=O)c5ccco5)CC4)CC3)sc2c1 | -17% | -14% | -15% | 13µM* | -10% | -5%
CCC1(c2ccccc2)NC(=S)N(c2ccc(C)c(C)c2)N1 (centres undefined) | ? | · | -2% | ? | -10% | -53%
CC1(C)CC(=O)C2=C(C1)N(N1CCOCC1)C(N)=C(C#N)C2c1cccs1 (centres undefined) | -8% | -11% | -9% | 9% | -3% | 19%[10 µM]
CCC(C)N1CNc2c(c(=O)[nH]c(=S)n2-c2cccc(C)c2)C1 (centres undefined) | ? | · | -3% | ? | 5% | -44%
COc1ccc(-c2cc(N)n(S(=O)(=O)c3c(F)c(F)c(F)c(F)c3F)n2)cc1OC | -2% | -21% | ? | 32µM* | -4% | -85%
C=CCn1c(SC(C)C#N)nc2sc(CC)cc2c1=O (centres undefined) | -1% | · | -23% | 2µM* | 12% | -17%
CN(C)C(=S)c1ccc(N(C)C)cc1 | -4% | · | 26% | 0.79µM* | -12% | -20%
CCCSC1=C(C#N)C(c2ccccc2C)CC(=O)N1 (centres undefined) | -1% | ? | -18% | ? | 2% | -6%[10 µM]
O=C(C[n+]1ccccc1)N1c2ccccc2Sc2ccccc21 | 2% | · | -8%[9.22 µM] | 3.2µM* | 6% | 0%[10 µM]
S=C(NCc1cccs1)Nc1cccc(Cl)c1 | 9% | 13µM* | -5% | 5% | 12% | 5%[10 µM]
S=c1[nH]c2ccccc2s1 | 20µM* | 25µM* | · | 11µM* | ? | 35%
COc1ccc(CCN2C(=O)CC(Cc3ccc(C)cc3)C2=O)cc1OC (centres undefined) | -9% | · | -7%[9.22 µM] | -8% | 4% | 7%[10 µM]

Screening data as filed in PubChem BioAssay.
